The results in this text go back to ChEMBL document CHEMBL1961873, “Compounds: GSK PKIS; Assays: Nanosyn kinase panel” (2012).

The target of test [1] is Tyrosine-protein kinase SYK (Homo sapiens) (UniProt P43405). The conditions noted are these: at 1 µM.
For test [2], the target named is T1, Tyrosine-protein kinase Tec (Homo sapiens) (UniProt P42680).
T1 sequence (whole entry): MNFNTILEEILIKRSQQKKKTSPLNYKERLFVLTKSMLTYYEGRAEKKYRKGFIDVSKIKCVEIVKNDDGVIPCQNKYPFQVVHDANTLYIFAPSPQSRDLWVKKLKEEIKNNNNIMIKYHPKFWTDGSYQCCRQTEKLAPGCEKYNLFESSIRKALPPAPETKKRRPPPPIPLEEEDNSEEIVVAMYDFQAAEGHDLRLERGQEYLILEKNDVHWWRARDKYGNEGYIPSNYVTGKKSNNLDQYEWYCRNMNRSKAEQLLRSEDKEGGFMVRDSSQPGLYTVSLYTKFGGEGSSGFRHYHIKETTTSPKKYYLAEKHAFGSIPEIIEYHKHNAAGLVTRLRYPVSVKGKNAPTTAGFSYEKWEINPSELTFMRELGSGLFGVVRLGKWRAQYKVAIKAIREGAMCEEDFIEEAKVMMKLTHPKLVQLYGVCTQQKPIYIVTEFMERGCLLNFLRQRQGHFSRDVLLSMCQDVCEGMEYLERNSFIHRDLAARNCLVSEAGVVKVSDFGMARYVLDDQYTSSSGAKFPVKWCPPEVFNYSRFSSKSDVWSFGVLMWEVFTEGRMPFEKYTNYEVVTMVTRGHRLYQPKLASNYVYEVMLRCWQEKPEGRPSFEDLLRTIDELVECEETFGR
The settings on record: at 0.1 µM.

The target in test [3] is T1, Tyrosine-protein kinase Tec (Homo sapiens). The conditions noted are these: at 1 µM.
Test [4] addresses Angiopoietin-1 receptor (Homo sapiens) (UniProt Q02763). The conditions noted are these: at 0.1 µM.
The target is the same in test [5]. The conditions noted are these: at 1 µM.
In test [6] the target is T2, Non-receptor tyrosine-protein kinase TNK1 (Homo sapiens) (UniProt Q13470).
T2 sequence (whole entry): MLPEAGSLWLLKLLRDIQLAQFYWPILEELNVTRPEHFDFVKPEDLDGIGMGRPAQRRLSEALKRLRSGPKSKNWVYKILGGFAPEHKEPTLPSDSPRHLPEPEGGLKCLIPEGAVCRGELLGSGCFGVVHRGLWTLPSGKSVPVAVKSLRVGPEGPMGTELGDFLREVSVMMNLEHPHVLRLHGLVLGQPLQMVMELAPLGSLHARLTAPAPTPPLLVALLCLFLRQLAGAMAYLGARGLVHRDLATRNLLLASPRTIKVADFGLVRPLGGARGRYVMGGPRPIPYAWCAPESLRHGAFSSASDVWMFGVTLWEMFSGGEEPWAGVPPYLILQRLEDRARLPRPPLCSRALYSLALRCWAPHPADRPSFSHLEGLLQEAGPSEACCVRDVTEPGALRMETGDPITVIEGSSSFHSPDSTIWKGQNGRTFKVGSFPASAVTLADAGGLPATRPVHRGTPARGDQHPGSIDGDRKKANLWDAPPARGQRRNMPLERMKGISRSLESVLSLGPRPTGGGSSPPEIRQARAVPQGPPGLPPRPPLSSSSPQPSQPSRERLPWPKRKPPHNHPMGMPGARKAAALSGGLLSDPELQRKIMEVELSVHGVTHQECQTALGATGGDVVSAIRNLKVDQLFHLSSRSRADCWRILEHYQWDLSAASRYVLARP
The settings on record: at 0.1 µM.

Test [7] concerns the target T2, Non-receptor tyrosine-protein kinase TNK1 (Homo sapiens). The settings on record: at 1 µM.
Test [8] addresses Activated CDC42 kinase 1 (Homo sapiens) (UniProt Q07912). The settings on record: at 0.1 µM.
For test [9] the target is unchanged. The conditions noted are these: at 1 µM.
The target in test [10] is High affinity nerve growth factor receptor (Homo sapiens) (UniProt P04629). The settings on record: at 0.1 µM.
Sequence of High affinity nerve growth factor receptor (Homo sapiens) (P04629 33-796 limits assumed): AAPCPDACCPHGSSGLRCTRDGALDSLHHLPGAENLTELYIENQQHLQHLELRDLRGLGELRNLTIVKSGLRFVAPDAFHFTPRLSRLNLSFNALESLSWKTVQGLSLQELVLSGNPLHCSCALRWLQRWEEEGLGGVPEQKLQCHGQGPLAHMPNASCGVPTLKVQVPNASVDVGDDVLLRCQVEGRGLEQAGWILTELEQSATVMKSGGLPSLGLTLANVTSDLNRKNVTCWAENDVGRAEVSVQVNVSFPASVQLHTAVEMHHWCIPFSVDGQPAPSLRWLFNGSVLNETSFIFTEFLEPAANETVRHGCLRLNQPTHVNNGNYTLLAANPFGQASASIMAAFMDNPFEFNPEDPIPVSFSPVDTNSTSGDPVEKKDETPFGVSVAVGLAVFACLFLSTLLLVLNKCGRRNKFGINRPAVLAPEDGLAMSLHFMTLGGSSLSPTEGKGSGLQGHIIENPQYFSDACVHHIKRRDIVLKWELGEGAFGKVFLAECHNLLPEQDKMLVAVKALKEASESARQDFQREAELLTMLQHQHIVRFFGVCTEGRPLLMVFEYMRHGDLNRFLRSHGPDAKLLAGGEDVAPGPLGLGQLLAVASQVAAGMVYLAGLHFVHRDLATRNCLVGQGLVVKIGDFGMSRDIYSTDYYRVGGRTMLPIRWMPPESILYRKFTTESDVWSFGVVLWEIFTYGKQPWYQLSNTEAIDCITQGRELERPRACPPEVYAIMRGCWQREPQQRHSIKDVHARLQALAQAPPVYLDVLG
Test [11] shares this target. The conditions noted are these: at 1 µM.
For test [12], the target named is BDNF/NT-3 growth factors receptor (Homo sapiens) (UniProt Q16620). The conditions noted are these: at 0.1 µM.
Sequence of BDNF/NT-3 growth factors receptor (Homo sapiens) (Q16620 32-822 limits assumed): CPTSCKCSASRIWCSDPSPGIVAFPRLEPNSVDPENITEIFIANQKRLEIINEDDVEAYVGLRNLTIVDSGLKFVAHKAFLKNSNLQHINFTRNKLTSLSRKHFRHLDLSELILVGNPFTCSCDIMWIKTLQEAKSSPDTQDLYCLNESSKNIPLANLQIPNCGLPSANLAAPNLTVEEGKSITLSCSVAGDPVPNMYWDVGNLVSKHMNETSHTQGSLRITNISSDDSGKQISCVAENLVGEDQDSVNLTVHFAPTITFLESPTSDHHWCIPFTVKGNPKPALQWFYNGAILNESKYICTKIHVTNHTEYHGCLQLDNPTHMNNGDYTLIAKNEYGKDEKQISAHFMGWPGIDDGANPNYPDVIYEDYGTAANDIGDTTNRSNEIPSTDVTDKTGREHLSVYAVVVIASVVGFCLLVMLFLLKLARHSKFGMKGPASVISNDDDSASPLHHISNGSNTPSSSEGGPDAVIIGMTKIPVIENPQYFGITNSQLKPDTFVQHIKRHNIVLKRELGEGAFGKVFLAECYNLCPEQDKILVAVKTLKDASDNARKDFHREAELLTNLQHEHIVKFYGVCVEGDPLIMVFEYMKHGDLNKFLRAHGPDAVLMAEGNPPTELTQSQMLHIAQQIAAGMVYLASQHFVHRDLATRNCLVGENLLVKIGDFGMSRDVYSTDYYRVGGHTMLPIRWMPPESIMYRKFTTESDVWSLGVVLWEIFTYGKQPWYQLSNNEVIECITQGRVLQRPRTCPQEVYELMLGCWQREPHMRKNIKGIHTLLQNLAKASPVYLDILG
For test [13] the target is unchanged. The conditions noted are these: at 1 µM.
Test [14] concerns the target NT-3 growth factor receptor (Homo sapiens) (UniProt Q16288). The conditions noted are these: at 0.1 µM.
Test [15] has the same target. The conditions noted are these: at 1 µM.
Test [16] has as its target T3, Tyrosine-protein kinase TXK (Homo sapiens) (UniProt P42681).
T3 sequence (whole entry): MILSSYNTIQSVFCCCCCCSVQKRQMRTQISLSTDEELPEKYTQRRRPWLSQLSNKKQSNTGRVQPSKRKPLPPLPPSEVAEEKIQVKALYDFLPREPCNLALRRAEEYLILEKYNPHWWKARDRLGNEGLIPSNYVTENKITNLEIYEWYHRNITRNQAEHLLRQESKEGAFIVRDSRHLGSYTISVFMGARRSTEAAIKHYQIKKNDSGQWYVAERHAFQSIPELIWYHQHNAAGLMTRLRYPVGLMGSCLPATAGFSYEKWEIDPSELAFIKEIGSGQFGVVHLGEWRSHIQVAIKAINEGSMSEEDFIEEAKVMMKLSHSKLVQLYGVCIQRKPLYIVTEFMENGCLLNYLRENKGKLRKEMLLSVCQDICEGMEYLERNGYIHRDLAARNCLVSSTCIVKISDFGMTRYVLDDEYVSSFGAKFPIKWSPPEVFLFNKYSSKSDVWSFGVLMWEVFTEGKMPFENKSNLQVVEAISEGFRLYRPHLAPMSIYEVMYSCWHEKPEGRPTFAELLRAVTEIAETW
The conditions noted are these: at 0.1 µM.

Test [17] deals with T3, Tyrosine-protein kinase TXK (Homo sapiens). The settings on record: at 1 µM.
In test [18] the target is Non-receptor tyrosine-protein kinase TYK2 (Homo sapiens) (UniProt P29597). The conditions noted are these: at 0.1 µM.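 Also: each value is a mean of the inhibition readings.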
Sequence of Non-receptor tyrosine-protein kinase TYK2 (Homo sapiens) (P29597 whole entry): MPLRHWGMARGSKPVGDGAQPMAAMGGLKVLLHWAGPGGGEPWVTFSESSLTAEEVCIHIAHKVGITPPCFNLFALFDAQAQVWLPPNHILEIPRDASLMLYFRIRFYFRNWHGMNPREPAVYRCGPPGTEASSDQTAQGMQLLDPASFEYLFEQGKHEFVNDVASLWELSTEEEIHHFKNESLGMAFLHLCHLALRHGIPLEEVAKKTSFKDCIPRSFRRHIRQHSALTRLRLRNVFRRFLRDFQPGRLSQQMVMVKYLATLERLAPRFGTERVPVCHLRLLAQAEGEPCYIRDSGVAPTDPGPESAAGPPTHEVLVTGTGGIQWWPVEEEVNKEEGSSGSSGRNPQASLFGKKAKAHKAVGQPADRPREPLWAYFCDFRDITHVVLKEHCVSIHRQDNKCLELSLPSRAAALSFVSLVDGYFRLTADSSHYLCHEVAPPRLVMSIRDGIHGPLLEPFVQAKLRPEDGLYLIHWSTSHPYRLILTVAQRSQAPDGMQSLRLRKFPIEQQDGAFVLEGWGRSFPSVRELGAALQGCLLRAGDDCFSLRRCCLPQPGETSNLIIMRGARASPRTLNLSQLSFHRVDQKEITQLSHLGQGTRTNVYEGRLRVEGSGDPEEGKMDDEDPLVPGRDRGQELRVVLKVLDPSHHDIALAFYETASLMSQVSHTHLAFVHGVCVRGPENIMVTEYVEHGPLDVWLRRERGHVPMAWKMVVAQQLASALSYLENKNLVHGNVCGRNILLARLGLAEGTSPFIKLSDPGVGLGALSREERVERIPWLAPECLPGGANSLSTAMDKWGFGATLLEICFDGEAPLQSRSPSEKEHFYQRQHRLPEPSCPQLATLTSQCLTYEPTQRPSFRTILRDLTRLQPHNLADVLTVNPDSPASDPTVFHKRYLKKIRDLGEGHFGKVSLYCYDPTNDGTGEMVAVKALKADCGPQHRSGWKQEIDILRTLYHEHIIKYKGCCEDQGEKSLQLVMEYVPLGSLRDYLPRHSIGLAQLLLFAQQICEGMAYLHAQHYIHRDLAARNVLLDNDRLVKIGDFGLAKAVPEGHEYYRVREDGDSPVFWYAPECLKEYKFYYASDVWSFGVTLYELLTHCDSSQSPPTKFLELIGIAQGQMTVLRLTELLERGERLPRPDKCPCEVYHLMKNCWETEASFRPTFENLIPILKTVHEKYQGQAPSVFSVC
The target in test [19] is T4, Dual specificity protein kinase TTK (Homo sapiens) (UniProt P33981).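 Also: reported figures are mean TTK inhibition at 1 µM.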
T4 sequence (whole entry): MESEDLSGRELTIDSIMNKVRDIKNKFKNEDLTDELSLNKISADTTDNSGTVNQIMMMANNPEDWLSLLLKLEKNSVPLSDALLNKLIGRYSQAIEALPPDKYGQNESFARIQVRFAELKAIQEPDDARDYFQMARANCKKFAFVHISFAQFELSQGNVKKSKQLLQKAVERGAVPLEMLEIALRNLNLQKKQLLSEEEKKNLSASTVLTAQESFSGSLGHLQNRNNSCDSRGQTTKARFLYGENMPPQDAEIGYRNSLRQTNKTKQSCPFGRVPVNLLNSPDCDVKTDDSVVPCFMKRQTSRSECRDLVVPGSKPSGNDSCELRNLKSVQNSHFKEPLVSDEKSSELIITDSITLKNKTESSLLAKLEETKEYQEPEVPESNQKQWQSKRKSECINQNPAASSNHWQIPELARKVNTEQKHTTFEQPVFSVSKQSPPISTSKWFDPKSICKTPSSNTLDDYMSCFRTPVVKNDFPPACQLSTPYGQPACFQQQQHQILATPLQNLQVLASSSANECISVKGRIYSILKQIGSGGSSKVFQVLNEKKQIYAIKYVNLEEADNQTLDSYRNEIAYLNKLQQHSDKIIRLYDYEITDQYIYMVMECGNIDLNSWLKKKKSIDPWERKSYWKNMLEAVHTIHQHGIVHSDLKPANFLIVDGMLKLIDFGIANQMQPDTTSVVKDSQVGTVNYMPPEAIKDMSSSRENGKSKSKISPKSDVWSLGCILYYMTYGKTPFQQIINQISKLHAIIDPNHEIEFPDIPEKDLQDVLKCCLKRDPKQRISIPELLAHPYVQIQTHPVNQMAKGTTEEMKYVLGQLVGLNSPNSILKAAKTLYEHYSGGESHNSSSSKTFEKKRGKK
The settings on record: at 1 µM.

Test [20] concerns the target T5, Aurora kinase A (Homo sapiens) (UniProt O14965).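 Also: each reported value is a mean percent inhibition of Aurora-A.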
T5 sequence (whole entry): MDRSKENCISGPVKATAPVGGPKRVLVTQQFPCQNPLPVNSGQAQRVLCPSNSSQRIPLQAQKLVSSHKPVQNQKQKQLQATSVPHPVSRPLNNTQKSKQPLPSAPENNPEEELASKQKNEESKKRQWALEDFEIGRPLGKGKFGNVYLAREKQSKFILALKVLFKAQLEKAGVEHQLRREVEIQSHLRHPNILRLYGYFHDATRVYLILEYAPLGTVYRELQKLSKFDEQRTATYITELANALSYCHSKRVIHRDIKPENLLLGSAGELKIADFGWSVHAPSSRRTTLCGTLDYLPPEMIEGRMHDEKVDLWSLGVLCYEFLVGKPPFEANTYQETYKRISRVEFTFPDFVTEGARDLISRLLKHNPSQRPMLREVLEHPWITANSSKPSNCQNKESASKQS
The conditions noted are these: at 0.1 µM.

Sequence of Angiopoietin-1 receptor (Homo sapiens) (Q02763 whole entry): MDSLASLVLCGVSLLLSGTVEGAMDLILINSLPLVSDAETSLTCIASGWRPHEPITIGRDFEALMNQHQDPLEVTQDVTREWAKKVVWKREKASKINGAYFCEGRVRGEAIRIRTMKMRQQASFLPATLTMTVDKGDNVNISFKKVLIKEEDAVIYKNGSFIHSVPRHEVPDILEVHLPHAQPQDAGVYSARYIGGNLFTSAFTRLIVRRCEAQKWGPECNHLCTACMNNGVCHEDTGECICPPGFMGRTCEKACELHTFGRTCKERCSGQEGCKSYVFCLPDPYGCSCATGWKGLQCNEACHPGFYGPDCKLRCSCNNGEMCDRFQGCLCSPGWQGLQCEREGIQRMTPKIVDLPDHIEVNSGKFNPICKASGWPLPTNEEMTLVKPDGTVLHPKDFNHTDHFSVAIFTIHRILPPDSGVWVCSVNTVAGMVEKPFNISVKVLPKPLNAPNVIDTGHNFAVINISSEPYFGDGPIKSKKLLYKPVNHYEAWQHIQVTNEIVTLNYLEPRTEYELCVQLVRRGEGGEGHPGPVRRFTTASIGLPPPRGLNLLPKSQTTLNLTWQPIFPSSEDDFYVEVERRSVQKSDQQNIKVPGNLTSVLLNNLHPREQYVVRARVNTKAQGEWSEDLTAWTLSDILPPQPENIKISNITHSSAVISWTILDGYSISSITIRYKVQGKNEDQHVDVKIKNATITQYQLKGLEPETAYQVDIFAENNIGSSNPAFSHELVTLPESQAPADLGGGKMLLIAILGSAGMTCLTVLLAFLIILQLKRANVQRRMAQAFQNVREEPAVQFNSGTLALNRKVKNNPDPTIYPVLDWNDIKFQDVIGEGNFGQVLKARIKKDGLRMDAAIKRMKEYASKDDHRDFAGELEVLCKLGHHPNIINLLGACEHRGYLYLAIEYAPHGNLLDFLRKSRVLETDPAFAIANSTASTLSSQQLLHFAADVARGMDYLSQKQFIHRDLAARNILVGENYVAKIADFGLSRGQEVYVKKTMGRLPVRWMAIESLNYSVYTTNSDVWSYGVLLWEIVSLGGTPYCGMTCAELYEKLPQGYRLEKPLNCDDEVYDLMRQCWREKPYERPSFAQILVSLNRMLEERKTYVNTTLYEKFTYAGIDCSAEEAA
Sequence of NT-3 growth factor receptor (Homo sapiens) (Q16288 32-839 limits assumed): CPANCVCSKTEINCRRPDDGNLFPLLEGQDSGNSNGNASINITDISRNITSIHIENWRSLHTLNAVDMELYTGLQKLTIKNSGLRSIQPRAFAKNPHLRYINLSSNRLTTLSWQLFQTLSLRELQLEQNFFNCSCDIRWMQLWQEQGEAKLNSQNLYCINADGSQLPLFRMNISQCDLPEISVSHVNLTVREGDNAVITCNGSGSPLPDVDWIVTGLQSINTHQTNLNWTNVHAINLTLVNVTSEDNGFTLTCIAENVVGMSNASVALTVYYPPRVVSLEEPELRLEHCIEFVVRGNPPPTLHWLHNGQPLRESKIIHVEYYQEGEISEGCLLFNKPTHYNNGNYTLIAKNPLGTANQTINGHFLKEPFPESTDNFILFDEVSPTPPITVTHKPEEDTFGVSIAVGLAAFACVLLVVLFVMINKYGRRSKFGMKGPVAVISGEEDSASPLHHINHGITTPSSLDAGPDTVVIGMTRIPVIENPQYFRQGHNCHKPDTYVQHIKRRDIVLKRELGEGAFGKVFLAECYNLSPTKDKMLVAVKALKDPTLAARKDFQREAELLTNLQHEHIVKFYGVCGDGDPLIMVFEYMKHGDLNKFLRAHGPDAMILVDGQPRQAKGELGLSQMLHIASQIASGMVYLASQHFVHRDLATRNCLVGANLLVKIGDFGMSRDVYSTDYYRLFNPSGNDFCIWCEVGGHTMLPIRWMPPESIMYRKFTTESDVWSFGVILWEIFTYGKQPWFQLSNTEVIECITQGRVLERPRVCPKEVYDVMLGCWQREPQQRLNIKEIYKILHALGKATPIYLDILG

With `Cc1cc(-c2ccco2)cc(C)c1/C=C/c1cncc(-c2nn[nH]n2)c1`, the inhibition in test [1] was -0.41%; in test [2] it was -0.18%; in test [3] it was 4.27%; in test [4], 2.4%; in [5], 5.27%; in [6], 14.2%. Besides, the inhibition in test [7] was 75.2%; in test [8] it was 0.58%; in test [9], 3.5%; in test [10] it was -2.1%; in test [11], -4.92%; in test [12] it was -0.9%. For the same molecule, the inhibition in [13] is 4.36%; in test [14] it was -0.6%; in test [15], 5.53%; in [16], -0.29%; in [17], 4.01%; in test [18], 0.06%. Also, the inhibition in test [19] turned out to be 4.48%; in [20], 3.01%.
On to `CCn1c(-c2nonc2N)nc2c(C#CC(C)(C)O)ncc(OCC3CCNCC3)c21`, for which the inhibition in test [1] was -0.6%; in [2], -0.71%; in test [3], 0.43%; in test [4], 0.65%; in test [5], 3.85%; in [6], 1.75%. For the same molecule, the inhibition is 10.6% in test [7]; 0.81% in test [8]; 1.2% in test [9]; 3.1% in test [10]; 2.62% in test [11]; 3.08% in test [12]. In addition, the inhibition is 1.98% in test [13]; 3.15% in test [14]; 3.69% in [15]; -1.16% in test [16]; -1.53% in test [17]; -1.24% in test [18]. Besides, the values for the inhibition in [19] and in [20] were 11.4% and -1.94%, respectively.
Take `Nc1nonc1-c1nc2cnccc2n1C1CCCCC1`: the inhibition in test [1] was -0.01%; in [2], -0.6%; in test [3] it was 1.22%; in [4], 1.78%; in [5], 3.18%; in test [6], -1.33%. For the same molecule, the inhibition was 20.8% in test [7]; -1.67% in [8]; -1.55% in [9]; -1.55% in test [10]; -1.13% in [11]; -1.42% in test [12]. The inhibition in test [13] is -0.84%; in [14] it was -0.5%; in test [15] it was 0.67%; in [16], -1.24%; in [17], -0.03%; in test [18], 4.5%. Further, the inhibition in test [19] is 4.51%; in test [20], -0.63%.
`COc1cc2c(cc1Nc1nc(Nc3ccsc3C(N)=O)c3cc[nH]c3n1)N(C(=O)CN(C)C)CCC2`: the inhibition in test [1] was 11.2%; in test [2] it was -0.19%; in test [3], 4.36%; in test [4] it was 6.04%; in test [5], 10.5%; in test [6], 32.3%. Also, the inhibition is 80.2% in [7]; 0.24% in [8]; 13.2% in [9]; -0.6% in test [12]; 3.59% in [13]; -1.52% in test [14]. Also, the inhibition is 3.92% in test [15]; -2.39% in test [16]; -1.59% in [17]; -8.98% in test [18]; 36.4% in test [19]; 2.03% in [20].

As usually defined, the inhibition is the drop in the measured response relative to a control, in per cent.
